# Values without a mark were called inactive.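 The calls were made as follows, unless noted: active = percent response above 42, roughly 3 SD of non-fluorescent test compounds; inactive = the rest.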 This is one part of the list.
# Biological target: Integrin beta-1 (Homo sapiens) + Integrin alpha-4 (Homo sapiens) (UniProt P13612+P05556)
# Experiment: alpha4beta1 integrin LIBS antibody binding reduction – U937 cells, HUTS-21 mAb, flow cytometry, validation set, VLA-4 allosteric modulator project, pilot screen (AID 2674;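 active = inhibition above 50%, about 3 SD of the validation set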;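 also: antibody binding induced by the VLA-4 ligand LDV present at three times its Kd; 0% = LDV ligand with antibody and no compound and 100% = antibody without LDV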)
# Conditions: HUTS-21 LIBS mAb binding, at 6.7 µM, active compounds read high, binding induced by LDV ligand
# Sequence of Integrin beta-1 (Homo sapiens) + Integrin alpha-4 (Homo sapiens) (P05556 whole entry, looked up): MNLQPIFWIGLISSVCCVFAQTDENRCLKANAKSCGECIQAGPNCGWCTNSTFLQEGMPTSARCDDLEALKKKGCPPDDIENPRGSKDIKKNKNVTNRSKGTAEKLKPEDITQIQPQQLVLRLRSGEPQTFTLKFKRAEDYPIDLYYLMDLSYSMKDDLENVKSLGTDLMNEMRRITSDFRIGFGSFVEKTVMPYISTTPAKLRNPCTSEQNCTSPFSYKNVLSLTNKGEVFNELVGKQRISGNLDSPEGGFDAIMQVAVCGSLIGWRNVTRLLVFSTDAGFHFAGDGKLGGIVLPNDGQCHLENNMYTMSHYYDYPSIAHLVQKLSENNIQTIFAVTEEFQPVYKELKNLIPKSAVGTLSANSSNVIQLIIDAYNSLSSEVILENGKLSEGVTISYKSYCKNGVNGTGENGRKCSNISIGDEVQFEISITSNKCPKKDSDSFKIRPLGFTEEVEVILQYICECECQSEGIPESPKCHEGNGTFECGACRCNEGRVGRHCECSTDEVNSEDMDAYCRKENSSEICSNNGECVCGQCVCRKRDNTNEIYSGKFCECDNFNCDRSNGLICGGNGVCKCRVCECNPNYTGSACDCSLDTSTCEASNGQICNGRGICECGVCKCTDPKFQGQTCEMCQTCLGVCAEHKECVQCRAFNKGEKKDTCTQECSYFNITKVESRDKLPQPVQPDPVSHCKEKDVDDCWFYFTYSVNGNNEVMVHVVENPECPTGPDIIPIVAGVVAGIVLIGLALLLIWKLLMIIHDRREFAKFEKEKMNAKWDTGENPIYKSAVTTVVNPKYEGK
# Sequence of Integrin beta-1 (Homo sapiens) + Integrin alpha-4 (Homo sapiens) (P13612 whole entry, looked up): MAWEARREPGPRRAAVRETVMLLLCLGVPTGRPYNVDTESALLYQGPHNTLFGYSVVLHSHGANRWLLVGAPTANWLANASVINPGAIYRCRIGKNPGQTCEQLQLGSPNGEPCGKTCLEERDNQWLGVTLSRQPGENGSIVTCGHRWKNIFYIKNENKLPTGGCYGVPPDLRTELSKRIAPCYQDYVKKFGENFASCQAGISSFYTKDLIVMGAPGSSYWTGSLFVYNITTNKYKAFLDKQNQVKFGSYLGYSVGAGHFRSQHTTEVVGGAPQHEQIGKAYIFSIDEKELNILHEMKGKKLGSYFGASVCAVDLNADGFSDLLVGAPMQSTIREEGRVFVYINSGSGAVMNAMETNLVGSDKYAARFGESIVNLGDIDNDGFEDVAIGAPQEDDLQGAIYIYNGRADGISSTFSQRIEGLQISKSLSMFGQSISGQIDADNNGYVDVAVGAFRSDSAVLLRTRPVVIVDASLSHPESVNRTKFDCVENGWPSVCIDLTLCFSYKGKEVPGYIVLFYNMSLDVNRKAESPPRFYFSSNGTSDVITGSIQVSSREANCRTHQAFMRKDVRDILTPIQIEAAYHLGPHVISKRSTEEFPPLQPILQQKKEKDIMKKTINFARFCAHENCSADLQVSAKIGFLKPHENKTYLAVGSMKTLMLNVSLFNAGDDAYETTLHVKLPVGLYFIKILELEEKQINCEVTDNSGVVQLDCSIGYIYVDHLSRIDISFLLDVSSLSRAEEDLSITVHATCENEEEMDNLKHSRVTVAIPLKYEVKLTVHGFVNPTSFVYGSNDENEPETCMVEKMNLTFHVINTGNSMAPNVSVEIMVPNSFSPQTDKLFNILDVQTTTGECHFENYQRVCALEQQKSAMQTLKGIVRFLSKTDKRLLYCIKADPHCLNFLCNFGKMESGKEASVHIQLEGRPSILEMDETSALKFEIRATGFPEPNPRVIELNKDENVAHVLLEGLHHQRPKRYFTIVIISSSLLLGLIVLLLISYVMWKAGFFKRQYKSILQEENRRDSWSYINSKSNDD
row,SMILES,inhibition
1,CS(=O)(=O)Oc1ccc2c(c1)O/C(=C\C=C\c1ccccc1)C2=O,-40.9%
2,CC(C)NC[C@@H](O)c1ccc(O)c(O)c1,-27.9%
3,CN1CCc2cccc3c2[C@H]1Cc1ccc(O)c(O)c1-3,-17.1%
4,O=C(NCCN1CCOCC1)c1ccc(Cl)cc1,-16%
5,O=C(NCCN1CCCCC1)c1c(O)c2ccccc2[nH]c1=O,-6.68%
6,COc1ccc(S(=O)(=O)N2CCN(C(=O)COc3ccc4c(C)cc(=O)oc4c3)CC2)cc1,3.67%
7,COc1ccc2cc(-c3nc4ccccc4n3C)c(=O)oc2c1,-9.79%
8,CCn1c(=N)c(C(=O)NC)cc2c(=O)n3cccc(C)c3nc21,-8.75%
9,COC(=O)c1cc(-c2ccc(OC)c(OC)c2)on1,-0.45%
10,CNc1nc(N(C)C)nc(N(C)C)n1,-2.53%
11,C(=C\c1ccccc1)/CN1CCN(C(c2ccccc2)c2ccccc2)CC1,-1.3%
12,Cc1[nH]c2ccccc2c1C(=O)CN1CCCC1,-4.6%
13,CCOc1ccccc1C(=O)NCCC(=O)O,-17.1%

# Test system: not listed separately
# Experiment: calorie-restriction mimetic ROS inhibitors, yeast – validation compound set, pilot screen (AID 2706;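 active = superoxide response below 65% of plate, a cut near 3 SD across the whole screen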;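 also: yeast exposed to compound for one week at 30 degrees C before staining; 100% = mean of all compound wells on the same plate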)
# Conditions: S. cerevisiae aging, superoxide DHE fluorescence; at 10 µM, active compounds read low
row,SMILES,superoxide response (% of plate)
1,CC(C)NC[C@@H](O)c1ccc(O)c(O)c1,97.4%
2,COc1ccc(S(=O)(=O)N2CCN(C(=O)COc3ccc4c(C)cc(=O)oc4c3)CC2)cc1,96.9%
3,Oc1ccc(Cl)cc1Cc1cc(Cl)ccc1O,110%
4,C(=C\c1ccccc1)/CN1CCN(C(c2ccccc2)c2ccccc2)CC1,86.5%

# Test system: not listed separately
# Experiment: green-channel fluorescence artefact in S. cerevisiae – s288c strain, artefact control for yeast TOR pathway GFP screen, dose response (AID 2757;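 active = fluorescence span over the dose series, or activity score, above about 33, limit read from the data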;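 also: thousands of bead-calibrated equivalent soluble fluorophore molecules from median cell fluorescence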)
# Conditions: 520 nm autofluorescence, flow cytometry, 3 h, at 33 µM, active compounds read high, zero means same as solvent-only cells
row,SMILES,fluorescence change (kMESF span)
1,COc1ccc(C2(C)ON(c3ccccc3C(F)(F)F)C2=O)cc1 (stereo not given),0.5
2,O=C(Nc1nnc(-c2ccc(Cl)cc2)o1)c1ccccc1Br,0.5
3,CC(Oc1ccc2ccccc2c1)C(=O)NNC(=S)NC(=O)c1ccco1 (stereo not given),2.02
4,Clc1cccc(CN2COc3c(cc(Cl)c4cccnc34)C2)c1,1.92
5,COc1cccc(/C=N/Nc2ncc(C(F)(F)F)cc2Cl)c1O,1.52

# Biological target: Beta-adrenergic receptor kinase 1 (Homo sapiens) (UniProt P25098)
# Experiment: GRK2 binders displacing RNA aptamer, biochemical, validation, human GRK2, bead flow cytometry (AID 488806;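 active = aptamer binding inhibition above 30%, about 3 SD of noise from non-fluorescent compounds; inactive = inhibition at or below 30%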)
# Conditions: bead-bound GRK2, FAM-aptamer displacement, at 10 µM, active compounds read high
# Sequence of Beta-adrenergic receptor kinase 1 (Homo sapiens) (P25098 whole entry, looked up): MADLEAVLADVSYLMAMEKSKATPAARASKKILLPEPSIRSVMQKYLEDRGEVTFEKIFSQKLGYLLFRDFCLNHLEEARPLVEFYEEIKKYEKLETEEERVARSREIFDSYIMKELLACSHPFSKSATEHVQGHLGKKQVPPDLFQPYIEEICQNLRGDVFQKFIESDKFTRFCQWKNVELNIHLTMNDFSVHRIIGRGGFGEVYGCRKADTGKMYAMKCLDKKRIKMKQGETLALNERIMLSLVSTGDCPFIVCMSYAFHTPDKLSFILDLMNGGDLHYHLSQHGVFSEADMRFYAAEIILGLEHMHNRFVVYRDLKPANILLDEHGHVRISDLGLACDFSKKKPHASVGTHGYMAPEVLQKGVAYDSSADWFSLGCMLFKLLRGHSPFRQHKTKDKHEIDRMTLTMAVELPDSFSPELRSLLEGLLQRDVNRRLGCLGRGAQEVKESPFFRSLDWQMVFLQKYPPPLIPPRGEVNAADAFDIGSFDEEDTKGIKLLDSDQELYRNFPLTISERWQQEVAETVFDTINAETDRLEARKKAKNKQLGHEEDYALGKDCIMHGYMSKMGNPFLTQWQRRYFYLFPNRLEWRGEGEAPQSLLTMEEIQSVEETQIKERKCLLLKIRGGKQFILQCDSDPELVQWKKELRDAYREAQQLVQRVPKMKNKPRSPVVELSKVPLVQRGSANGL
row,SMILES,aptamer binding inhibition
1,CS(=O)(=O)Oc1ccc2c(c1)O/C(=C\C=C\c1ccccc1)C2=O,4%
2,CN1CCc2cccc3c2[C@H]1Cc1ccc(O)c(O)c1-3,4%
3,O=C(NCCN1CCOCC1)c1ccc(Cl)cc1,-1%
4,O=C(NCCN1CCCCC1)c1c(O)c2ccccc2[nH]c1=O,-4%
5,COc1ccc(S(=O)(=O)N2CCN(C(=O)COc3ccc4c(C)cc(=O)oc4c3)CC2)cc1,-1%
6,COc1ccc2cc(-c3nc4ccccc4n3C)c(=O)oc2c1,1%
7,CCn1c(=N)c(C(=O)NC)cc2c(=O)n3cccc(C)c3nc21,2%
8,Oc1ccc(Cl)cc1Cc1cc(Cl)ccc1O,3%
9,COC(=O)c1cc(-c2ccc(OC)c(OC)c2)on1,-1%
10,CNc1nc(N(C)C)nc(N(C)C)n1,-1%
11,C(=C\c1ccccc1)/CN1CCN(C(c2ccccc2)c2ccccc2)CC1,0%
12,Cc1[nH]c2ccccc2c1C(=O)CN1CCCC1,-4%
13,CCOc1ccccc1C(=O)NCCC(=O)O,1%

# Biological target: Beta-2 adrenergic receptor (Homo sapiens) (UniProt P07550)
# Experiment: agonist-induced loss of surface beta2AR – cell-based, FAP fluorogen, flow cytometry, validation set, pilot screen (AID 504459);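 also: agonist-driven loss of surface beta2AR via internalization measured by FAP dye flow cytometry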
# Conditions: Am2.2-beta2AR cells, at 10 µM, active compounds read high
# Sequence of Beta-2 adrenergic receptor (Homo sapiens) (P07550 whole entry, looked up): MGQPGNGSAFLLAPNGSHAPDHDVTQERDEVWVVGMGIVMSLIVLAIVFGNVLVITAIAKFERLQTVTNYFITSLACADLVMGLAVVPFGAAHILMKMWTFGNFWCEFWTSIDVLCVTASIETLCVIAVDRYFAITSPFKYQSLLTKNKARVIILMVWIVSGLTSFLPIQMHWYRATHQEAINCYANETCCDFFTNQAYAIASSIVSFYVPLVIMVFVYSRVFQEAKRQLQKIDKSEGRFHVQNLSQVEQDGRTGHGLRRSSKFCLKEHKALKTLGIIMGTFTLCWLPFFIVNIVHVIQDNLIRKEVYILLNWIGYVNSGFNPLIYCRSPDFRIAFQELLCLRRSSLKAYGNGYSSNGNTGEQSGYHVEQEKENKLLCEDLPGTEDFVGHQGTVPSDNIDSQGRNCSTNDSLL
row,SMILES,response
1,CS(=O)(=O)Oc1ccc2c(c1)O/C(=C\C=C\c1ccccc1)C2=O,26.6%
2,CN1CCc2cccc3c2[C@H]1Cc1ccc(O)c(O)c1-3,6.81%
3,O=C(NCCN1CCOCC1)c1ccc(Cl)cc1,15.8%
4,O=C(NCCN1CCCCC1)c1c(O)c2ccccc2[nH]c1=O,0.73%
5,COc1ccc(S(=O)(=O)N2CCN(C(=O)COc3ccc4c(C)cc(=O)oc4c3)CC2)cc1,11.5%
6,COc1ccc2cc(-c3nc4ccccc4n3C)c(=O)oc2c1,-16.5%
7,CCn1c(=N)c(C(=O)NC)cc2c(=O)n3cccc(C)c3nc21,-15.1%
8,Oc1ccc(Cl)cc1Cc1cc(Cl)ccc1O,17.5%
9,COC(=O)c1cc(-c2ccc(OC)c(OC)c2)on1,17.4%
10,CNc1nc(N(C)C)nc(N(C)C)n1,8.29%
11,C(=C\c1ccccc1)/CN1CCN(C(c2ccccc2)c2ccccc2)CC1,11.4%
12,Cc1[nH]c2ccccc2c1C(=O)CN1CCCC1,7.28%
13,CCOc1ccccc1C(=O)NCCC(=O)O,12.6%

# Biological target: AP-2 complex subunit beta (Homo sapiens) (UniProt P63010)
# Experiment: beta-arrestin/AP2 interaction blockers – biochemical, validation set, GST-AP2 beads, flow cytometry, pilot screen (AID 504541;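 active = inhibition above 54%, about 3 SD of non-fluorescent compounds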;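 also: AP2 carries R879A mutation and is captured from E. coli lysate; bead-bound FITC arrestin peptide fluorescence measuring arrestin peptide binding to AP2; 0% = DMSO wells and 100% = excess unlabeled arrestin peptide control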)
# Conditions: FITC arrestin peptide, at 10 µM, active compounds read high, AP2 beta2 appendage fragment, R879A mutant
# Sequence of AP-2 complex subunit beta (Homo sapiens) (P63010 whole entry, looked up, one chain of several): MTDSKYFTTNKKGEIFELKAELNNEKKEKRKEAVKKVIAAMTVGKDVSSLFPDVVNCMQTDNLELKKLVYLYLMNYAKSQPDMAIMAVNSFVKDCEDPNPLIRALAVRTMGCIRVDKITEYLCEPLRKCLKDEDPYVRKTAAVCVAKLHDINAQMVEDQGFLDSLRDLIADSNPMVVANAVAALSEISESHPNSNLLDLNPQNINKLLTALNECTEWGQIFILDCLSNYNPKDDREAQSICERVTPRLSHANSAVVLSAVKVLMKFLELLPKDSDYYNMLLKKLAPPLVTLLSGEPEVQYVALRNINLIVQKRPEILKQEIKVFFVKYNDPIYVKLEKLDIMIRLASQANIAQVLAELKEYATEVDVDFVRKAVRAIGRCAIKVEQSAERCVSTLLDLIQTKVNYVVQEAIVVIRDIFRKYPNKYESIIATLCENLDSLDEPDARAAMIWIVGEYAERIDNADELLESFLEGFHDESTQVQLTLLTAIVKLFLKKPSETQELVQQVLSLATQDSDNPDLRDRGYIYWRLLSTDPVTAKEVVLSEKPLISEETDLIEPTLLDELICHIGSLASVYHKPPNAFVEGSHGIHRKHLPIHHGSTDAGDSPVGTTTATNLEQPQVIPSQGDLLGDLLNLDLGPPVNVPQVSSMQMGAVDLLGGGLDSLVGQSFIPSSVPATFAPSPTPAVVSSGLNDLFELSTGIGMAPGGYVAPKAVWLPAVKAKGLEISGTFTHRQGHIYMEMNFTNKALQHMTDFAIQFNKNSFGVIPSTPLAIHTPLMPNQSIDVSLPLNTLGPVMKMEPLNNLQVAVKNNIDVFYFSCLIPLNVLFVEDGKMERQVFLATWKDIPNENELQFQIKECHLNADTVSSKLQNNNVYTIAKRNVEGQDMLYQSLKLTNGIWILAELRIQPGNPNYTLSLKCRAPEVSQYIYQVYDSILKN
row,SMILES,inhibition
1,CS(=O)(=O)Oc1ccc2c(c1)O/C(=C\C=C\c1ccccc1)C2=O,27.4%
2,CC(C)NC[C@@H](O)c1ccc(O)c(O)c1,0.64%
3,CN1CCc2cccc3c2[C@H]1Cc1ccc(O)c(O)c1-3,3.9%
4,O=C(NCCN1CCOCC1)c1ccc(Cl)cc1,23.5%
5,O=C(NCCN1CCCCC1)c1c(O)c2ccccc2[nH]c1=O,5.65%
6,COc1ccc(S(=O)(=O)N2CCN(C(=O)COc3ccc4c(C)cc(=O)oc4c3)CC2)cc1,-2.78%
7,Oc1ccc(Cl)cc1Cc1cc(Cl)ccc1O,24.9%
8,COC(=O)c1cc(-c2ccc(OC)c(OC)c2)on1,35.3%
9,CNc1nc(N(C)C)nc(N(C)C)n1,14.9%
10,C(=C\c1ccccc1)/CN1CCN(C(c2ccccc2)c2ccccc2)CC1,0.96%
11,Cc1[nH]c2ccccc2c1C(=O)CN1CCCC1,4.83%
12,CCOc1ccccc1C(=O)NCCC(=O)O,19.4%
